Test results from article PMC5540273 (PLoS ONE, 2017).

Assays:
Conditions in all cases: concentration: 1 μM, replicates: in singlicate; n = 1
[1] = system: PRKD3
[2] = system: PRKG1
[3] = system: PRKG2
[4] = system: T1, PRKR
T1 construct: gene EIF2AK2

[5] = system: PRKX
[6] = system: PRP4
[7] = system: T2, PYK2
T2 construct: gene PTK2B

[8] = system: QSK
[9] = system: RAF1
[10] = system: RET
[11] = system: RIOK1
[12] = system: RIOK2
[13] = system: RIOK3
[14] = system: RIPK1
[15] = system: RIPK2
[16] = system: RIPK4
[17] = system: RIPK5
[18] = system: ROCK1
[19] = system: ROCK2
[20] = system: ROS1
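Also: KINOMEscan kinase panel screen.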

| SMILES | %Inh [1] [%] | %Inh [2] [%] | %Inh [3] [%] | %Inh [4] [%] | %Inh [5] [%] | %Inh [6] [%] | %Inh [7] [%] | %Inh [8] [%] | %Inh [9] [%] | %Inh [10] [%] | %Inh [11] [%] | %Inh [12] [%] | %Inh [13] [%] | %Inh [14] [%] | %Inh [15] [%] | %Inh [16] [%] | %Inh [17] [%] | %Inh [18] [%] | %Inh [19] [%] | %Inh [20] [%] |
| --- | --- | --- | --- | --- | --- | --- | --- | --- | --- | --- | --- | --- | --- | --- | --- | --- | --- | --- | --- | --- |
| Cc1ccc(C(=O)Nc2ccc(Nc3ccnc4cc(-c5nccs5)ccc34)cc2O)cc1.Cl [GW494702] | 0 | 0 | 0 | 0 | 11 | 46 | 0 | 0 | 19 | 59 | 27 | 7 | 0 | 0 | 49 | 13 | 0 | 18 | 12 | 0 |
| COc1cccc(C2=C(Nc3ccc(Cl)c(C(=O)O)c3)C(=O)NC2=O)c1 [SB-390769] | 0 | 0 | 41 | 9 | 0 | 31 | 0 | 100 | 14 | 11 | 0 | 0 | 5 | 0 | 21 | 7 | 100 | 28 | 12 | 0 |
| c1ccc(Oc2ccc(Nc3ccnc4cc(-c5ccc(CNCCN6CCOCC6)o5)ccc34)cc2)nc1 [GW567145] | 23 | 1 | 2 | 0 | 0 | 36 | 0 | 17 | 2 | 5 | 0 | 0 | 0 | 0 | 93.5 | 0 | 1 | 4 | 40 | 0 |
| COc1cc(Nc2nccc(-c3c(-c4cccc(NC(=O)c5c(F)cccc5F)c4)nn4ccccc34)n2)cc(OC)c1OC [GSK323521] | 42 | 31 | 0 | 15 | 22 | 1 | 2 | 3 | 16 | 29 | 34 | 14 | 0 | 93.9 | 79 | 0 | 67 | 0 | 6 | 0 |
| Fc1ccc(-c2ncn(C3CCNCC3)c2-c2ccnc(Oc3ccc(-c4ccccc4)cc3)n2)cc1 [SB-245391] | 0 | 6 | 26 | 25 | 0 | 0 | 80 | 7 | 0 | 3 | 7 | 0 | 5 | 0 | 70 | 34 | 33 | 0 | 7 | 0 |
| CCCCc1nn2ncccc2c1-c1ccnc(Nc2ccc(N3CCN(C)CC3)cc2)n1 [GW684941] | 86 | 0 | 4 | 0 | 31 | 36 | 40 | 43 | 0 | 99.5 | 52 | 44 | 49 | 22 | 74 | 29 | 56 | 32 | 30 | 71 |
| Cl.c1ccc(-c2ccc3c(Nc4ccc5[nH]ncc5c4)ccnc3c2)nc1 [GW440137] | 17 | 0 | 0 | 0 | 19 | 66 | 2 | 6 | 15 | 76 | 32 | 11 | 32 | 6 | 75 | 23 | 4 | 10 | 35 | 0 |
| CN1CCN(Cc2cccc(-c3ccc4c(Nc5ccc(Oc6ccccc6)cc5)ccnc4c3)c2)CC1 [GW578342] | 0 | 0 | 0 | 0 | 6 | 27 | 0 | 9 | 0 | 48 | 21 | 0 | 32 | 0 | 98.6 | 0 | 0 | 25 | 20 | 0 |
| Cc1cccc(Nc2nc(N[C@H]3CCNC3)ncc2C(N)=O)c1.Cl [GSK2197149] | 75 | 0 | 0 | 22 | 38 | 23 | 49 | 14 | 0 | 30 | 99.8 | 28 | 89 | 0 | 0 | 90.7 | 1 | 67 | 45 | 32 |
| O=C(Nc1ccccc1F)NC1CCN(c2ccnc(Nc3ccc(F)cc3)n2)CC1 [GSK1379800] | 0 | 15 | 0 | 0 | 7 | 45 | 0 | 1 | 16 | 4 | 58 | 0 | 43 | 26 | 0 | 16 | 0 | 10 | 31 | 0 |
